Assay results: PubChem BioAssay (NCATS)
Where “and” joins values, the source holds several entries; their conditions need not be identical. Identical values can stand only once. Inconclusive results are not listed. Where a structure was tested more than once in an assay, its records may differ in their call. Unmarked numbers belong to inactive results. Calls of active or inactive are those of the source. The call rests on the fitted dose curve; in most records, active means well fitted inhibition curve with a large enough effect; inconclusive means small, poorly fitted or top-dose-only effect; inactive means flat fitted curve, though single readings scatter.

Columns and labels:
[1] = Drug repurposing screens with cells derived from glioblastoma tumor samples (AID 1345199); details: GBM patient neurospheres viability, ATP luminescence, 48 h; further: nearly all actives have a fitted effect of over 40% in size
In short: (§1)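 Four patient lines of CD133+ GBM neurospheres were screened at several concentrations; hits were retested in those lines plus three slower-growing GBM lines, using 48-hour treatment and ATP-based viability.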

[2] = tested on: astro; assay: as above; details: viability, ATP luminescence, 48 h; series mostly up to 45.9 µM
In short: as §1

[3] = at 45.9 µM (top of the series), tumour line B
[4] = at 45.9 µM (top of the series), tumour line D
[5] = at 46 µM (top of the series), tumour line A
[6] = at 46.1 µM (top of the series), tumour line C
[7] = at 20 µM (top of the series), tumour line C
[8] = at 21.2 µM (top of the series), tumour line B
[9] = at 21.2 µM (top of the series), tumour line D
On the % scale 0 is the no-effect control and ±100 the full control effect; potency means the concentration at half of the fitted maximal effect.

Structure (SMILES)	activity, negative = cell killing [1, 3]	activity, negative = cell killing [1, 4]	activity, negative = cell killing [1, 5]	activity, negative = cell killing [1, 6]	Potency [2]	Potency ([1]; tumour line A)	activity, negative = cell killing [1, 7]	activity, negative = cell killing [1, 8]	activity, negative = cell killing [1, 9]	activity, negative = cell killing ([1]; at 21.3 µM (top of the series), tumour line A)
CCC(C)[C@@H](N)C(=O)O (stereo not given in full)	-9.25%	-6.09%	-16.7%	10.2%	inactive					
C=O	-5.16%	-12.4%	-10.6%	0.841%	inactive					
CCC(=O)OC(OP(=O)(CCCCc1ccccc1)CC(=O)N1C[C@H](C2CCCCC2)C[C@H]1C(=O)O)C(C)C (stereo not given in full)	-7.98%	-19.4%	-12.6%	-19%	inactive					
CC(=O)OCC(=O)[C@@]1(O)CC[C@H]2[C@@H]3CCC4=CC(=O)CC[C@]4(C)C3=CC[C@@]21C	-7.95%	3.12%	-15.3%	-8.95%	inactive					
CCCC(CCC)C(=O)OC1C[C@H]2CC[C@@H](C1)[N+]2(C)C (stereo not given in full)	-8.76% and -2.82%	-23.5% and -24.1%		-20.2%	inactive	17.8 µM (active)				
O=C(O)CCC/C=C\C[C@@H]1[C@@H](/C=C/[C@@H](O)COc2cccc(C(F)(F)F)c2)[C@H](O)C[C@@H]1O	-0.927%	2.71%	-17.8%	3.43%	inactive					
CO/N=C(\C(=O)N[C@@H]1C(=O)N2C(C(=O)O)=CCS[C@H]12)c1csc(N)n1	-10.9%	-17.7%	-10.3%	-14%	inactive					
CCCCC(O)c1ccccc1 (stereo not given)	-4.84%	-15%	-44.5%	0.769%	inactive					
O.O.O.O.O.O.O.O=S(=O)([O-])[O-].[Co+2]	-22.6%	15.1%	-23.8%	10.4%	inactive					
CSCCC(N)C(=O)O (stereo not given)	-9.94%	-6.77%	-11.9%	-3.8%	inactive					
OCCCNc1ccccc1	1.67%	-0.692%	-52.2%	-9.32%	inactive					
CC(CNC(=O)c1cccnc1)NC(=O)c1cccnc1 (stereo not given)	-10.6%	-9.97%	-56.9%	-14.1%	inactive					
CC(=O)O[C@@H]1CC2CCC1(C)C2(C)C (stereo not given in full)	-4.03%	-12.8%	-12.3%	-4.87%	inactive					
OC/C=C/c1ccccc1	-6.23%	-1.36%	-12.3%	8.18%	inactive					
CCCC(=O)O	-1.41%	-13.2%	-10.6%	-26.8%	inactive					
O=[n+]1ccn([O-])c2ccccc21	-6.39%	-13.6%	-22.5%	-17%	inactive					
COc1ccc(/C=C/C(=O)OCCC(C)C)cc1	1.41%	-11.4%	4.4%	-1.14%	inactive					
Cc1ncc(C[n+]2csc(CCO)c2C)c(N)n1					inactive		-11.7%	-7.55%	3.61%	-16.2%
O=C(O)[C@@H]1C[C@H](CP(=O)(O)O)CCN1	-4.93%	-11.9%	-21.2%	-14%	inactive					
CN1CCc2c(c3ccccc3n2Cc2ccccc2)C1					inactive	5.62 µM (active)	-5.19%	-12.3%	-14.4%	
CC(=O)NCCCS(=O)(=O)O	-1.38%	-1.99%	-10.5%	-6.16%	inactive					
